Test results taken from the supplement of paper PMC8699584.
Counter-ions that a name gives are not always drawn. ± gives the standard deviation of the averaged measurements.

Each molecule was assayed on Molm13 (assay: cell viability relative to DMSO control (bortezomib = 0%); higher = less growth inhibition). Details: 10 nM; 72 h.
In short: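 Acute myeloid leukemia cells were plated at 1000 cells per well in 50 µL onto a 679-compound library of approved and investigational agents in 384-well plates and exposed to a single 10 nM dose for 72 h, in duplicate. Cell viability was measured by CellTiter-Glo luminescence on an EnVision reader. Readings were scaled to percentages by per-plate linear regression, with DMSO-treated cells set at 100% and positive-control-treated cells at 0%.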
Molecule `CC1(C)CN(C(=O)c2ccc(-c3cccc4nc(NC(=O)C5CC5)nn34)cc2)C1` [Solcitinib] has a cell viability of 115 ± 6.5%. For `COc1ccc(C(=C2C(=O)Nc3ccccc32)c2ccc(OC)cc2)cc1`, the cell viability was 95.1 ± 2.4%. Work on `Cc1c(NC(=O)c2ccc(C(C)(C)C)cc2)cccc1-c1cn(C)c(=O)c(Nc2ccc(C(=O)N3CCOCC3)cc2)n1` yielded a cell viability of 106 ± 13%. In the case of `COc1cc(Nc2nc3ccccc3nc2NS(=O)(=O)c2ccc(NC(=O)c3ccc(C)c(OC)c3)cc2)cc(OC)c1`, the cell viability is reported as 107 ± 25%. `NCCNS(=O)(=O)c1cccc2cnccc12` [H-9 (hydrochloride)] gave a cell viability of 114 ± 24%. With `Cc1nc(Nc2ncc(C(=O)Nc3c(C)cccc3Cl)s2)cc(N2CCN(CCO)CC2)n1` [Dasatinib] the cell viability was 111 ± 29%. `O=S(=O)(NCCNC/C=C/c1ccc(Br)cc1)c1cccc2cnccc12` [H-89 (hydrochloride)] showed a cell viability of 114 ± 19%. `COc1cc2c(Oc3ccc(NC(=O)C4(C(=O)Nc5ccc(F)cc5)CC4)cc3F)ccnc2cc1OCCCN1CCOCC1` showed a cell viability of 14.3 ± 2.5%. Work on `CCN(CC)CCNC(=O)c1c(C)[nH]c(/C=C2\C(=O)Nc3ccc(F)cc32)c1C` [Sunitinib (malate)] yielded a cell viability of 50.3 ± 5.7%. With `CCCCCCCCCCCCC/C=C/[C@@H](O)[C@H](CO)N(C)C` [N,N-Dimethylsphingosine] the cell viability was 108 ± 20%. `FC(F)c1nc2ccccc2n1-c1nc(N2CCOCC2)nc(N2CCOCC2)n1` gave a cell viability of 117 ± 11%. `COC(=O)[C@]12CCC(C)(C)C[C@H]1[C@H]1C(=O)C=C3[C@@]4(C)C=C(C#N)C(=O)C(C)(C)[C@@H]4CC[C@@]3(C)[C@]1(C)CC2` [Bardoxolone Methyl] showed a cell viability of 102 ± 6.8%. For `Nc1nc(OCC2CCCCC2)c2[nH]cnc2n1`, the cell viability was 90.5 ± 11%. For `CNC(=O)Nc1cc(Oc2cncc(C)c2)c(-c2ccc(OCC(C)(C)O)nc2)cn1`, the cell viability was 101.5 ± 0.58%. Molecule `CS(=O)(=O)N1CCc2c(-c3cnc(N)nc3)nc(N3CCOCC3)nc21` has a cell viability of 119.7 ± 0.72%. `C=CC(=O)N1CCC(Oc2cc3c(Nc4ccc(Cl)c(Cl)c4F)ncnc3cc2OC)CC1` [Poziotinib (HM781-36B)] gave a cell viability of 111.4 ± 0.44%. `CC(C)c1ccc2c(c1)CC[C@@H]1[C@@](C)(CN)CCC[C@@]21C` [Leelamine (hydrochloride)] gave a cell viability of 101.6 ± 0.018%. Work on `CC[C@H](Nc1ncnc2[nH]cnc12)c1nc2cccc(F)c2c(=O)n1-c1ccccc1` [CAL-101 (Idelalisib, GS-1101)] yielded a cell viability of 93.7 ± 22%. For `O=c1cc(-c2ccccc2)oc2c(O)c(O)ccc12` [7,8-Dihydroxyflavone], the cell viability was 108 ± 16%. `N#CCNC(=O)c1ccc(-c2ccnc(Nc3ccc(N4CCOCC4)cc3)n2)cc1` [Momelotinib (CYT387)] was tested, and the cell viability was 98.5 ± 17%. `NCCCNc1ccc(Nc2nccc(Nc3cc(C4CC4)[nH]n3)n2)cc1` showed a cell viability of 94.71 ± 0.31%. In the case of `CNC(=O)c1ccccc1Sc1ccc2c(/C=C/c3ccccn3)n[nH]c2c1` [Axitinib], the cell viability is reported as 120 ± 7%. Work on `COc1ccc(S(=O)(=O)N(CCO)c2ccccc2CN(C)C/C=C/c2ccc(Cl)cc2)cc1` [KN-93 Phosphate] yielded a cell viability of 99.1 ± 2.2%. In the case of `COc1cc(Nc2c(C#N)cnc3cc(OCCCN4CCN(C)CC4)c(OC)cc23)c(Cl)cc1Cl` [Bosutinib], the cell viability is reported as 112 ± 24%. Work on `c1cc(-c2cnn3cc(-c4ccc(N5CCNCC5)cc4)cnc23)c2cccnc2c1` yielded a cell viability of 107 ± 1.7%. Work on `NC[C@@](O)(c1ccc(Cl)cc1)c1ccc(-c2cn[nH]c2)cc1` yielded a cell viability of 108 ± 8.3%. Molecule `COc1cc2ncnc(Nc3ccc(F)c(Cl)c3)c2cc1NC(=O)/C=C/CN1CCCCC1` has a cell viability of 104 ± 3.3%. In the case of `CC[C@H](CO)Nc1nc(NCc2ccccc2)c2ncn(C(C)C)c2n1` [(R)-Roscovitine], the cell viability is reported as 105 ± 9.1%. With `Cn1cnc(N)c2ncnc1-2` [3-Methyladenine] the cell viability was 119 ± 7.3%. In the case of `Cc1ncc(CCCN(C)C)cc1Nc1ncc2c(n1)-c1ccc(C(F)(F)F)cc1NC(=S)C2`, the cell viability is reported as 100 ± 2.9%. With `CCS(=O)(=O)N1CC(CC#N)(n2cc(-c3ncnc4[nH]ccc34)cn2)C1` [Baricitinib†(Phosphate)] the cell viability was 112 ± 13%. With `Cc1ccc(NC(=O)c2ccc(CN3CCN(C)CC3)cc2)cc1Nc1nccc(-c2cccnc2)n1` [Imatinib (STI571)] the cell viability was 97.6 ± 9.5%. With `COc1cc2ncnc(Oc3cccc(NC(=O)Nc4cc(C(C)(C)C(F)(F)F)on4)c3)c2cc1OC` the cell viability was 115 ± 3.7%. `N[C@@H]1CCCN(c2c(/C=C3\SC(=O)NC3=O)cccc2-c2ccccc2)C1` was tested, and the cell viability was 103 ± 1.3%. For `O=C1NC(=O)C(c2cnc3ccccn23)=C1c1cn2c3c(cc(F)cc13)CN(C(=O)N1CCCCC1)CC2`, the cell viability was 125 ± 6.1%.
